RORgamma inh: qHTS for inhibitors of ROR gamma transcriptional activity. Nuclear receptor ROR-gamma (Mus musculus), P51450. Drosophila S2 Gal4-RORgamma UAS-luciferase reporter, 20 h. Potency, µM (doses to about 53.6 µM), for the others: at the top dose activity change, negative = inhibition, most hits filed as inhibitors. hit rate 5.4% among 310,000; note: % is set by controls: 0 for no effect and ±100 for the full control effect; nearly all actives have a fitted effect of over 60% in size
Target sequence (P51450 whole entry, looked up, the tested form may be a part): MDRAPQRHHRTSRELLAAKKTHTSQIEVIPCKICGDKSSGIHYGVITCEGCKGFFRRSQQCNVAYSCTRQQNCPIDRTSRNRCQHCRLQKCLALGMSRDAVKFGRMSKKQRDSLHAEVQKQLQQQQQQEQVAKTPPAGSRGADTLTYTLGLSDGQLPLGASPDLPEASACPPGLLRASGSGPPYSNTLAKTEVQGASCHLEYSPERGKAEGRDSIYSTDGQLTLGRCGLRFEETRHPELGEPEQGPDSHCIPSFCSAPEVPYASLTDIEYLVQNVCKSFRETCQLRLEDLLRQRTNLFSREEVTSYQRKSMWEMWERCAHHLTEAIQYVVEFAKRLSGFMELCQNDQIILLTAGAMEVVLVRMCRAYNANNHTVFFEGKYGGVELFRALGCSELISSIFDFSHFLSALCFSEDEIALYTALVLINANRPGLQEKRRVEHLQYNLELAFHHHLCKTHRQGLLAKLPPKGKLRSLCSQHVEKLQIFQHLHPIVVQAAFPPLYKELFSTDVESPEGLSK
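In this cell-based reporter format, copper sulfate (700 uM final) drives Gal4–ROR gamma fusion expression from a metallothionein promoter in Drosophila Schneider cells; compounds preincubated 1 hr, reporter read after 20 hr at ambient temperature.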
S2 tox: Viability Counterscreen for Primary qHTS for Inhibitors of ATXN expression; AID 651635, 2014; hit rate 0.49% among 400,000; Potency, µM (doses to about 56.7 µM), usual class: cytotoxic; S2 cells (HEK-293 line with an ATXN2-luciferase reporter) viability, CellTiter-Fluor protease fluorescence, 24 h; note: nearly all actives have a fitted effect of over 40% in size
HepG2 viability: qHTS for Inhibitors of TGF-b: Cytotox Counterscreen. Potency, µM (titrated, usually from 46.1 µM), inactives show at the top dose activity change, negative = cytotoxicity, hits mostly cytotoxic. HepG2 CAGA-GFP viability, ATP luminescence, 18 h. hit rate 0.76% among 410,000
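HepG2 CAGA-GFP cells (1000/well, DMEM with 1% FBS) received compound, then TGF-beta at 500 pg/mL final, and were incubated 18 hours at 37 degrees C. Viability was read by CellTiter-Glo luminescence. Media-only wells were set as complete cell-killing and DMSO as no toxicity.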
ATXN2 expr inh: Primary qHTS for Inhibitors of ATXN expression; AID 1745845, 2022; hit rate 0.72% among 360,000; HEK-293 ATXN2-luciferase reporter, luminescence, 24 h; Potency, µM (doses to about 57 µM), for the others: at the highest dose activity change, negative = inhibition, actives largely listed as inhibitors; note: % is set by controls: 0 for no effect and ±100 for the full control effect; nearly all actives have a fitted effect of over 55% in size
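ATXN2-luciferase reporter cells (luciferase flanked by upstream and downstream ATXN2 gene portions) were treated 24 h at 37 °C with compounds at up to 57 uM. SteadyGlo luminescence gave expression; GF-AFC fluorescence gave viability.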
TGFb SMAD3 inh: qHTS for Inhibitors of TGF-b | HepG2 CAGA-GFP TGF-b/SMAD3 reporter, GFP fluorescence, 18 h; TGF-beta stimulated, 500 pg/mL final | Potency, µM (highest dose often 46.1 µM), for the others: at the highest dose activity, negative = inhibition, actives largely listed as inhibitors | hit rate 1.2% among 410,000 | AID 588855, 2011; note: % is set by controls: 0 for no effect and ±100 for the full control effect; nearly all actives have a fitted effect of over 65% in size
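HEPG2 CAGA-GFP reporter cells (1000/well, DMEM with 1% FBS) received compounds, then recombinant TGF-beta at 500 pg/mL final for 18 hours at 37 degrees C. Per-cell GFP summed per well was normalised to unstimulated and stimulated DMSO controls before curve fitting.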
VP16 counter: VP16 counterscreen qHTS for inhibitors of ROR gamma transcriptional activity. Drosophila S2 Gal4-VP16 UAS-luciferase, luminescence, 20 h. Potency, µM (titrated, usually from 53.6 µM), for inactives: at the highest dose activity, negative = inhibition, actives largely listed as inhibitors. hit rate 3.5% among 310,000. AID 2546, 2010;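 note: Gal4-VP16 expression switched on by copper sulfate through the metallothionein promoter; % is set by controls: 0 for no effect and ±100 for the full control effect; nearly all actives have a fitted effect of over 50% in size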
Active calls of the source: *; i = inactive; ? = inconclusive; nt = no result given; [ ] = remark or other dose. A selection: hits, their analogues and other compounds. The true share with any hit is near 6.1%. Calls come from the whole dose curve; as a rule, active = well fitted curve in the direction sought with a large enough effect; inconclusive = small, poorly fitted or top-dose-only effect, or another doubt; inactive = no such curve, though single readings can be large; an effect the other way counts as inactive or inconclusive. Potency is the fitted concentration of half-maximal effect.

SMILES | RORgamma inh | S2 tox | HepG2 viability | ATXN2 expr inh | TGFb SMAD3 inh | VP16 counter
OC[C@@H]1O[C@@H](O)[C@H](O)[C@H](O)[C@@H]1O | 23% | nt | nt | nt | nt | -2%
O=S(=O)(c1ccccc1)N1N=C(c2cccs2)CC1c1cccc(O)c1 (stereo not given) | -7% | i | -11% | 3% | -29% | -4%
Cc1oc2ncnc(N3CCOCC3)c2c1C(=O)NCc1ccccc1 | nt | nt | 7% | nt | 6% | nt
Cc1cc(N/N=C/c2ccccc2)nc(NCc2ccccc2)n1 | 4% | i | -20% | 22% | ? | ?
C/C(=N\NC(=O)C1CC1)c1ccccc1O | 1µM* | i | -4% | -8% | -1% | 6.3µM*
CC(=O)c1cnc(Nc2nc(C)c3ccc(C)cc3n2)nc1C | ? | i | -10% | -5% | 10% | ?
Cc1ccc(C(C)C)c(OCC(=O)Nc2ccccc2N2CCN(C)CC2)c1 | ? | ? | -60% | ? | ? | 13µM*
COc1ccc(-n2nc(C(=O)Nc3ccc(C(C)=O)cc3)nc2-c2ccccc2)cc1 | nt | ? | -17% | -14% | 7% | nt
O=C(CN1CCOCC1)NN=Cc1ccc([N+](=O)[O-])o1 | nt | i | -46% | -32% | ? | nt
CCc1ccc(-n2c(=O)c3cccnc3n2CC(=O)Nc2ccccc2C(F)(F)F)cc1 | nt | nt | 11µM* | nt | ? | nt
CC1=C(C(=O)OC(C)C)C(c2cccs2)NC(=S)N1 (stereo not given) | 13µM* | i | 0% | -7% | -19% | ?
COc1cccc(C(C)(O)c2nc(-c3csc4ccccc34)cs2)c1 (stereo not given) | nt | i | -49% | 6% | 18µM* | nt
Cc1ccc2c(c1)cc(C(=O)Nc1ccc(F)cc1F)n2C | nt | i | 6% | 1% | -5% | nt
COc1ccccc1CCc1nc2ccccc2n1C1CCN(C(=O)c2cn3ccsc3n2)CC1 | nt | i | nt | nt | nt | nt
CCOc1cc(/C=N/Nc2cccc(C(=O)O)c2)ccc1OC(=O)c1ccccc1 | -14% | i | -12% | 14µM* | -2% | 20%[10 µM]
CN1/C(=C\C(=O)C(F)F)C(C)(C)c2ccccc21 | 22% | i | 3% | 2% | 16% | 0%
COc1ccccc1N(CC(=O)Nc1ccccc1F)S(C)(=O)=O | nt | i | 18% | 5% | 5% | nt
O=C(NNC(=O)C12CC3CC(CC(C3)C1)C2)c1ccccn1 | 0.5µM* | ? | -44% | ? | ? | 4.5µM*
CC(=O)Oc1ccc(C2(C)CC(C)(C)NC(=S)N2C)c(OC(C)=O)c1 (stereo not given) | 13µM* | i | -45% | -5% | 5% | ?
CCN(C(=S)NC(=O)Cc1ccc(OC)cc1)c1ccccc1 | nt | i | -27% | -6% | -3% | nt
C[N+]1(CC(=O)c2ccc(I)cc2)CCCc2ccccc21 (stereo not given) | nt | nt | -41% | nt | -14% | nt
Cc1ccsc1CCN1C(=O)N(c2ccccc2)C(=O)C1CC(=O)Nc1ccc(F)cc1 (stereo not given) | nt | ? | -39% | -14% | ? | nt
CC(=O)c1c(C)[nH]c(-c2ccccc2)nc1=S | 3.2µM* | i | -132% | 10% | -8% | ?
COc1ccc(-n2c(SCC(=O)NCc3ccccc3)nc3n[nH]c(C)c3c2=N)cc1 | nt | nt | -21% | nt | -13% | nt
Cc1cc(C)nc(N/N=C/c2cc(C)n(CC(F)(F)F)c2C)n1 | 8.9µM* | ? | -41% | nt | ? | ?
SMILES | RORgamma inh | S2 tox | HepG2 viability | ATXN2 expr inh | TGFb SMAD3 inh | VP16 counter
O=C(CSc1n[nH]c(-c2ccccn2)n1)Nc1ccc(Cl)cc1 | 2.5µM* | i | -1% | 20µM* | -21% | 0.1µM*
COc1ccc(C(=O)Nc2nc3ccc(OC)cc3s2)cc1 | 1.4µM* | ? | -23% | ? | -4% | 4.5µM*
Cc1nn(CCC(=O)Nc2ccccc2Br)c(=O)c2nn(-c3ccccc3)c(C)c12 | nt | nt | -15% | nt | -13% | nt
O=C(Nc1nnc(-c2ccncc2)o1)c1cccc(N2C(=O)CCC2=O)c1 | -26% | i | 11% | -1% | -14% | 10%
CC(C)C1COC(c2cccc3ccccc23)=N1 (stereo not given) | 20µM* | i | -13% | 84% | -13% | ?
COc1cc(C(=O)Oc2ccccc2/C=N/NC(=O)c2ccc(Cl)cc2Cl)cc(OC)c1OC | 7.1µM* | i | -20% | ? | ? | 11µM*
O=C(CSc1nnc(-c2ccc(O)cc2)o1)N1CCOCC1 | 4% | i | -17% | 21% | 0% | 4%
CCN1CCc2c(sc(NC(=O)c3cc4ccccc4cc3OC)c2C(N)=O)C1 | 4.5µM* | i | -111% | -36% | ? | 5.6µM*
COc1cccc(NC(=S)N2CCN(Cc3ccccc3)CC2)c1 | ? | i | -6% | ? | -10% | 20µM*
COc1ccc(/C=C2\C=Cc3ccccc32)cc1 | nt | nt | -6% | nt | -3% | nt
CC(C)(C)OC(=O)NCCc1nnc(S(=O)(=O)Cc2ccc(Cl)cc2Cl)o1 | ? | nt | 14µM* | ? | 10µM* | 7.1µM*
O=C(CC12CC3CC(CC(C3)C1)C2)N/N=C\c1ccc[nH]1 | 7.9µM* | i | 21% | -4%[11.3 µM] | -5% | 16µM*
Cc1cnccn1 | nt | nt | -34% | nt | ? | nt
O=C(Nc1ccccc1)Nc1ccc2ncoc2c1 | -45% | nt | 0.25µM* | 44% | 1% | 4%

Screening results deposited in PubChem by National Center for Advancing Translational Sciences (NCATS).
